Results as given in PubChem BioAssay AID1645855 (Buhrlage Lab, Dana-Farber Cancer Institute and Novartis …, 2021).
Out of some 47,000 compounds screened, about 3,100 (6.6%) were called active. This excerpt belongs to a sample that is enriched for actives. Unmarked numbers belong to inactive results. Cut-off read from the data, not from the text of the source: active = inhibition above about 30%; inactive = the rest.

Each molecule was assayed against Ubiquitin carboxyl-terminal hydrolase 17-like protein 5 (Homo sapiens) (UniProt A8MUK1) (assay: blocks human USP17 ubiquitin-rhodamine cleavage (AID 1645855)). Details: purified USP17, Ub-rhodamine cleavage fluorescence, 3 h; at 50 µM; hits give high values.
Chain of Ubiquitin carboxyl-terminal hydrolase 17-like protein 5 (Homo sapiens) (A8MUK1 whole entry, looked up): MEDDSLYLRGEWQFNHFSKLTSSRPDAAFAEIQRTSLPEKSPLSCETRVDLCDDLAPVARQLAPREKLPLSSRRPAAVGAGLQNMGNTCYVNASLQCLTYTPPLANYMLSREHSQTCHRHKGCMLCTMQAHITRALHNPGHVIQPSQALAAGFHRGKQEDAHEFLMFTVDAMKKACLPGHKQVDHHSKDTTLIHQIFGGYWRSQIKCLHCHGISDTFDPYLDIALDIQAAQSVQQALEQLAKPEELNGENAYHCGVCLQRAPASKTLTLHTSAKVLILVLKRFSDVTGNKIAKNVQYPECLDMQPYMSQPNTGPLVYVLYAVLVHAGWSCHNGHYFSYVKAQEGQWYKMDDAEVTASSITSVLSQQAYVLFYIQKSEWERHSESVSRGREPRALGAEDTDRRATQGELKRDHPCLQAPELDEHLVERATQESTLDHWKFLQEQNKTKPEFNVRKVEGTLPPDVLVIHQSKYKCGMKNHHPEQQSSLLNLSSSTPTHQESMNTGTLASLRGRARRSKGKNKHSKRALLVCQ

**Q.** Which inhibition does the source give for `Cc1nccc(C2CN(C(=O)CCc3c[nH]c4ccccc34)CCO2)n1` (configuration not stated) here?
**A.** -0.542%

**Q.** Which inhibition does the source give for `CC1=C(c2ccc(C)cc2)S(=O)(=O)NC1=NCc1cccc(Br)c1` here?
**A.** 46% (active)

**Q.** With `COc1cccc(O[C@@H]2C[C@@H](NC(=O)c3ccnn3C)[C@H](N3CCCC3)[C@H]2O)c1` as the molecule, how does the inhibition read?
**A.** -13.7%

**Q.** For `O=C(CC(NCc1cccnc1)C(=O)O)Nc1ccccc1` (configuration not stated), which inhibition is on record?
**A.** 6.61%

**Q.** `COc1ccc(-c2noc(-c3cc4c(COC(C)=O)cnc(C)c4oc3=O)n2)cc1` was tested. Which inhibition did it give?
**A.** -158%

**Q.** With `O=C(CN1CCN(c2ccccc2)CC1)c1ccccc1` as the molecule, how does the inhibition read?
**A.** -12.9%

**Q.** `Cc1cccc(C2=NC3(CCN(CC(=O)Nc4ccccc4C)CC3)NC2=O)c1` was tested. Which inhibition did it give?
**A.** -42.3%

**Q.** With `CN1CCCCC[C@@H]2[C@@H]1C[C@@H](Cc1ccccc1)N2C(=O)c1cc(C2CC2)[nH]n1` as the molecule, how does the inhibition read?
**A.** 14.4%

**Q.** Which inhibition does the source give for `O=C(Cc1csc(NC(=O)c2ccc(=O)[nH]c2)n1)NCc1ccco1` here?
**A.** -18.1%

**Q.** `O=C(CN1C(=O)C2CCCC2=Nc2ccccc21)Nc1ccc(F)cc1F` (configuration not stated) was tested. Which inhibition did it give?
**A.** 59.2% (active)

**Q.** `CN(C(=O)c1ccc(S(=O)(=O)N2CCOCC2)cc1)c1nnc(C23CC4CC(CC(C4)C2)C3)s1` was tested. Which inhibition did it give?
**A.** 5.76%

**Q.** With `CC1(C(=O)NCc2cccc(Cl)c2)Oc2cccnc2NC1=O` (configuration not stated) as the molecule, how does the inhibition read?
**A.** -7.83%

**Q.** For `COc1ccc(CN2CCN(C(=O)c3ccc4c(c3)OCO4)CC2)cn1`, which inhibition is on record?
**A.** -5.73%

**Q.** How did the inhibition turn out when `CC(C)c1ccc(OCC(=O)NCc2nnnn2-c2ccc(Cl)cc2)cc1` was run?
**A.** 11.8%

**Q.** `CC(=O)N1CCCC(c2ccnc(Nc3ccccn3)n2)C1` (configuration not stated) was tested. Which inhibition did it give?
**A.** 6.44%

**Q.** With `Cc1sc(NC(=O)CCc2ccccc2)nc1-c1ccc2c(c1)N(C)C(=O)CO2` as the molecule, how does the inhibition read?
**A.** -15.7%

**Q.** How did the inhibition turn out when `Cc1ccc(NC(=O)CCOc2ccccc2)cc1S(=O)(=O)Nc1ccccc1Cl` was run?
**A.** 39.7% (active)

**Q.** For `CCc1nc(SCC(=O)Nc2cc(Cl)ccc2Cl)c2oc3ccccc3c2n1`, which inhibition is on record?
**A.** 20.6%

**Q.** Which inhibition does the source give for `COCC(=O)OCc1cc(=O)oc2cc(O)ccc12` here?
**A.** 14.9%

**Q.** Which inhibition does the source give for `Cc1cccc(NS(=O)(=O)c2ccc3nnc(C)n3c2)c1` here?
**A.** 4.3%

**Q.** `Cc1nn(-c2cccc(F)c2)c2c1C(C(=O)c1cc3ccccc3o1)CC(=O)N2` (configuration not stated) was tested. Which inhibition did it give?
**A.** 2.88%

**Q.** How did the inhibition turn out when `COc1ccccc1C(=O)Nc1cccc(Oc2ccccc2)c1` was run?
**A.** 12.6%

**Q.** `NC(=O)c1ccccc1OCC(=O)Nc1cc(Cl)ccc1Oc1ccccc1` was tested. Which inhibition did it give?
**A.** -1.08%

**Q.** For `Cc1ccc2cc(CNc3ccccc3)c(=O)n(CC(=O)Nc3ccccc3C)c2c1`, which inhibition is on record?
**A.** 84.2% (active)

**Q.** How did the inhibition turn out when `CC(=O)Nc1ccc2c(c1)nc(CCN1CCCC1)n2C` was run?
**A.** -8.68%

**Q.** How did the inhibition turn out when `Cc1ccc(NC(=O)c2ccc3c(c2)N(S(C)(=O)=O)CC3)cc1C` was run?
**A.** -24.5%

**Q.** For `CC1CCc2c(cnc3c(C(=O)NCCc4ccccc4)cnn23)C1` (configuration not stated), which inhibition is on record?
**A.** -1.68%
